From PubChem BioAssay (Tox21) come the findings set out here.

“And” between values parts separate entries of the source, which are not always exact repeats. Equal values may be shown once. Records with an inconclusive call do not appear. Some structures have more than one record in an assay (separate samples or runs), and their calls can disagree. The source made the active and inactive calls. Unless noted, the call rests on the fitted dose curve; in most records, active means well fitted curve in the direction sought with a large enough effect in the repeat runs; inconclusive means weak or mixed curves; inactive means no such curve, though single readings can be large; an effect the other way counts as inactive or inconclusive.

The nature of test [1]: qHTS assay to identify small molecule antagonists of the vitamin D receptor (VDR) signaling pathway - cell viability counter screen (AID 743225). Further: nearly all actives have a fitted effect of over 50% in size. Further: potency means the concentration at half of the fitted maximal effect. On viability change, negative = cytotoxic: on the % scale 0 is the no-effect control and ±100 the full control effect. The essentials: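 Luminescent cell viability (CellTiter-Glo) in VDR-bla HEK 293T cells after 16 h compound exposure at 37C in the presence of 3 nM final 1-alpha,25-dihydroxy vitamin D3.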
In general terms: qHTS replaces the single test concentration by a dilution series.

A short description of test [2]: qHTS assay to identify small molecule agonists of the endoplasmic reticulum stress response signaling pathway - cell viability counter screen (AID 1159517; calls by dose curve; further: nearly all actives have a fitted effect of over 50% in size; further: potency means the concentration at half of the fitted maximal effect). The essentials: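 ESRE-bla HeLa cells (1,500/well) were plated overnight at 37 C and exposed to compounds for 5 hr. After the 2 hr beta-lactamase substrate read, CellTiter-Glo went into the same wells, and luminescence was read after 30 min at room temperature.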

For test [3], the target named is Retinoic acid receptor RXR-alpha (Homo sapiens) (UniProt P19793). Nature of the test: qHTS assay to identify small molecule agonists of the RXR signaling pathway (AID 1159527; calls by dose curve; further: on the % scale 0 is the no-effect control and ±100 the full control effect; nearly all actives have a fitted effect of over 35% in size). Summed up:
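Beta-lactamase reporter assay, agonist format. Engineered HEK 293T line, charcoal-stripped FBS at 2%, overnight (16 hr) exposure, fluorescence at 460 and 530 nm after 405 nm excitation.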

Test [4] in a line: qHTS assay to identify small molecule agonists of the RXR signaling pathway - cell viability counter screen (AID 1159529). Further: nearly all actives have a fitted effect of over 50% in size. Further: potency means the concentration at half of the fitted maximal effect. The essentials:
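Same-well viability check after the LiveBLAzer FRET read: CellTiter-Glo added, luminescence measured after 30 min at room temperature. Reporter HEK 293T cells had been treated with compounds for 16 hr following a 5 hr preincubation.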

The nature of test [5]: qHTS assay to identify small molecule antagonists of the retinoid-related orphan receptor gamma (ROR-gamma) signaling pathway - cell viability counter screen (AID 1159520). Further: nearly all actives have a fitted effect of over 50% in size. Further: potency means the concentration at half of the fitted maximal effect. On activity, negative = cytotoxicity: on the % scale 0 is the no-effect control and ±100 the full control effect. The essentials:
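Cytotoxicity was read from cellular ATP (CellTiter-Glo luminescence) after 16 hr at 37 C with 1 uM doxycycline induction. The inducer was added 2 hr after compound transfer to Tet-on ROR gamma CHO cells.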

Test [6] has as its target Nuclear receptor ROR-gamma (Homo sapiens) (UniProt P51449). Nature of the test: qHTS assay to identify small molecule antagonists of the retinoid-related orphan receptor gamma (ROR-gamma) signaling pathway (AID 1159521; further: nearly all actives have a fitted effect of over 50% in size; further: potency means the concentration at half of the fitted maximal effect;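 on activity change, negative = inhibition: CHO cells with doxycycline inducible ROR-gamma driving an RORE luciferase reporter; top concentration of the series differs between compounds; on the % scale 0 is the no-effect control and ±100 the full control effect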). Summed up:
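CHO cells expressing RORγ under a TET-on promoter, luciferase under RORE control. Dox 1 uM final, 16 h; compounds added 2 h prior. Luminescence decrease measured.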

Test [7] is described as follows: qHTS assay to identify small molecule agonists of the AP-1 signaling pathway - cell viability counter screen (AID 1159525; calls by dose curve; further: nearly all actives have a fitted effect of over 55% in size). The essentials: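 Intracellular ATP by Cell Titer Glo luminescence (30 min, RT) in the same ME-180 AP-1-bla wells after the 5 h compound exposure at 37 °C. Normalised to tetra n-octyl ammonium bromide and DMSO controls.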
Test [8] is described as follows: qHTS assay to identify small molecule agonists of the AP-1 signaling pathway (AID 1159526; calls by dose curve; further: potency means the concentration at half of the fitted maximal effect; on activation: on the % scale 0 is the no-effect control and ±100 the full control effect).

Retinoic acid receptor RXR-alpha (Homo sapiens), sequence (P19793 whole entry, looked up): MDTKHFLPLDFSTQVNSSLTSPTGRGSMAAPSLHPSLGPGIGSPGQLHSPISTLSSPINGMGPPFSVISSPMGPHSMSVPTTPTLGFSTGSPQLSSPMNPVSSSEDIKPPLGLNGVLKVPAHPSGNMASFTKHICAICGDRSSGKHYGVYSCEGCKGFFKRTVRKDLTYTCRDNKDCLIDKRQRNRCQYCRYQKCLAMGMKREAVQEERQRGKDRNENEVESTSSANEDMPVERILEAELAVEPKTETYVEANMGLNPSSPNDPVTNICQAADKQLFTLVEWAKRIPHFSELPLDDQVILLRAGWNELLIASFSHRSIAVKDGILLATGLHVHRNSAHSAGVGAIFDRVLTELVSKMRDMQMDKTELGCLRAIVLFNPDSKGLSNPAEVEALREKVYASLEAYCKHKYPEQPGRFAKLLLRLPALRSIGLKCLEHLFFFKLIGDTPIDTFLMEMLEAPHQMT

Turning to `Oc1ccc(C(c2ccc(O)cc2)(C(F)(F)F)C(F)(F)F)cc1`, the Potency entry in test [1] is “inactive and 38.9 µM (active)”; in test [2] it was 49 µM (active); in test [4] it was 48.8 µM (active). The result in test [3] was inactive.

With `N#CCc1ccc(Cl)cc1`, the Potency result in test [5], in test [6], in test [7], in test [8] and in test [4] was “inactive” each time. For the same compound, in test [3], the compound was called inactive.

Regarding `Cc1cc(Cl)ccc1O[C@H](C)C(=O)O`, the Potency entry in test [5], in test [6], in test [7], in test [8] and in test [4] was “inactive” in each case. For the same compound, the compound was classed as inactive in test [3].

`Nc1ccc(Sc2ccc(N)cc2)cc1`: the Potency result in test [5], in test [6] and in test [7] was “inactive” in each case.

For `Nc1ccc([N+](=O)[O-])cc1Cl`, the Potency entry in test [5], in test [6], in test [7], in test [8] and in test [4] was “inactive” in each case. The result in test [3] was inactive.

Turning to `N#Cc1c(-c2ccc(Cl)cc2)[nH]c(C(F)(F)F)c1Br`, the values for the Potency in test [5] and in test [6] were 0.611 µM (active) and 0.137 µM (active), respectively. Further, in test [7], the Potency result was “inactive”.

For `CN(CCCC(=O)c1cccnc1)N=O`, the Potency result in test [5], in test [6], in test [7], in test [8] and in test [4] was “inactive” each time. Also, in test [3], the compound was classed as inactive.

Take `C[As+](C)(C)CC(=O)[O-]`: the Potency entry in test [5], in test [6], in test [7] and in test [4] was “inactive” in each case. In test [8], the Potency was 43.6 µM (active). Besides, the compound was classed as inactive in test [3].

In the case of `O=[N+]([O-])c1cc(Cl)ccc1Cl`, the Potency result in test [5], in test [6], in test [7], in test [8] and in test [4] was “inactive” each time. Also, in test [3], the compound was classed as inactive.

On to `O=C(CCl)C(Cl)Cl`, for which the Potency in test [5] was 27.6 µM (active); in test [6] it was 6.17 µM (active).

As for `N#C/C=C/c1ccccc1`, the Potency result in test [5], in test [6], in test [7], in test [8] and in test [4] was “inactive” throughout. The result in test [3] was inactive.

Turning to `CCC(C)c1cc([N+](=O)[O-])cc([N+](=O)[O-])c1OC(=O)C=C(C)C` (stereo not drawn), the Potency result in test [2] is “inactive”. The Potency in test [6] is 17.2 µM (active).

Regarding `Cl/C=C\CCl`, the Potency entry in test [5], in test [6], in test [7], in test [8] and in test [4] was “inactive” in each case. Also, the compound was classed as inactive in test [3].

For the compound `BrCC(Br)c1ccccc1` (stereo not drawn), the Potency result in test [5], in test [6], in test [7], in test [8] and in test [4] was “inactive” throughout. For the same compound, the result in test [3] was inactive.

As to `Cc1ccc(CCl)cc1`, the Potency result in test [5], in test [6], in test [7], in test [8] and in test [4] was “inactive” each time. The outcome in test [3] was inactive.

For the compound `CCSC(C)CC1CC(=O)C(/C(CC)=N/OC/C=C/Cl)=C(O)C1` (stereo not drawn), the Potency entry in test [5], in test [6], in test [7], in test [8] and in test [4] was “inactive” in each case. Also, the compound was classed as inactive in test [3].

Take `c1cc[c]([Sb]([c]2ccccc2)[c]2ccccc2)cc1`: the Potency entry in test [5] is “inactive”. In addition, the Potency in test [6] is 61.1 µM (active).

Regarding `ClCCN1CCOCC1`, the Potency entry in test [5], in test [6], in test [7], in test [8] and in test [4] was “inactive” in each case. In addition, the compound was called inactive in test [3].

Turning to `O=[N+]([O-])c1c2ccccc2cc2ccccc12`, the Potency entry in test [5], in test [6] and in test [7] was “inactive” in each case.

Take `COC[C@H](C)N(C(=O)CCl)c1c(C)csc1C`: the Potency entry in test [5], in test [6], in test [7], in test [8] and in test [4] was “inactive” each time. Besides, the result in test [3] was inactive.

On to `O=C1c2ccccc2C(=O)C1C(=O)C(c1ccccc1)c1ccc(Cl)cc1` (stereo not drawn), for which the results for the Potency in test [5] and in test [6] were 30.6 µM (active) and 5.45 µM (active), respectively. Further, the Potency result in test [7] was “inactive”.

On to `Brc1c(Br)c(Br)c(Oc2c(Br)c(Br)c(Br)c(Br)c2Br)c(Br)c1Br`, for which the activity, negative = cytotoxicity in test [5] was -0.215% [at 19 µM] (inactive). In addition, in test [6], the activity change, negative = inhibition was 5.56% [at 19 µM] (inactive). In test [7], the viability change, negative = cytotoxic was 2.51% [at 15.8 µM] (inactive). Besides, the results for the activation in test [8] and in test [3] were 8.87% [at 15.8 µM] (inactive) and 5.85% [at 15.8 µM] (inactive), respectively. For the same compound, in test [4], the activity change, negative = cytotoxicity is 2.64% [at 15.8 µM] (inactive).

As to `Cc1cc(C(C)(C)c2cc(C)c(O)c(C)c2)cc(C)c1O`, the Potency in test [2] was 59.6 µM (active); in test [6], 26.4 µM (active); in test [4], 47.4 µM (active).

Take `CC(C)Oc1cccc(NC(=O)c2ccccc2C(F)(F)F)c1`: the Potency entry in test [2], in test [5] and in test [8] was “inactive” each time.

As for `C=CC(=O)OCC(COC(=O)C=C)(COC(=O)C=C)COC(=O)C=C`, the Potency was 6.92 µM (active) in test [1], 12.3 µM (active) in test [2], 3.44 µM (active) in test [6] and 17.4 µM (active) in test [4].

For `COP(=O)(CCC(=O)NCO)OC`, the Potency entry in test [5], in test [6], in test [7], in test [8] and in test [4] was “inactive” each time. Also, the compound was classed as inactive in test [3].

Regarding `C=CCOC(N)=O`, the Potency entry in test [5], in test [6], in test [7], in test [8] and in test [4] was “inactive” in each case. Also, the result in test [3] was inactive.
